“And” between values parts separate entries of the source, which are not always exact repeats. Equal values may be shown once. Results filed as inconclusive are left out. The source made the active and inactive calls. Unless noted, the call rests on the fitted dose curve.
Key:
[1] = qHTS assay to identify small molecule antagonists of the vitamin D receptor (VDR) signaling pathway - cell viability counter screen (AID 743225; active means well fitted curve in the direction sought with a large enough effect in the repeat runs; an effect the other way counts as inactive or inconclusive; further: nearly all actives have a fitted effect of over 50% in size; further: potency means the concentration at half of the fitted maximal effect; on viability change, negative = cytotoxic: on the % scale 0 is the no-effect control and ±100 the full control effect)
Summary of the method: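 VDR-bla HEK 293T cells, 4 h pre-incubation at 37C, then compound plus 1-alpha,25-dihydroxyvitamin D3 (3 nM final) for 16 h. After the beta-lactamase FRET read, CellTiter-Glo was added to the same wells; luminescence after 30 min at room temperature.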

[2] = qHTS assay to identify small molecule agonists of the NFkB signaling pathway - cell viability counter screen (AID 1159515); further: series mostly up to about 61 µM; on the % scale 0 is the no-effect control and ±100 the full control effect; nearly all actives have a fitted effect of over 55% in size
Summary of the method: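 Parallel cytotoxicity counter screen in ME-180 cells carrying an NFkB-response-element beta-lactamase reporter, 2,000 cells/well. Compound exposure lasted 5 hr at 37 C, 5% CO2. Cell viability was quantified by CellTiter-Glo luminescence.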

[3] = qHTS assay to identify small molecule agonists of the endoplasmic reticulum stress response signaling pathway (AID 1159516; active means well fitted activation curve with a large enough effect in the signal ratio in the repeat runs, not every such curve was filed as active; the % refers to the signal ratio; further: on the % scale 0 is the no-effect control and ±100 the full control effect)
Summary of the method: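 Using a HeLa line with an ESRE-driven beta-lactamase gene, agonist activity was measured by FRET substrate fluorescence (460 and 530 nm emission) after cells were treated with compounds for 5 hr at 37 C and 5% CO2.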

[4] = qHTS assay to identify small molecule agonists of the endoplasmic reticulum stress response signaling pathway - cell viability counter screen (AID 1159517);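 further: HeLa cells carrying an ER stress response element beta-lactamase reporter; series mostly up to about 61 µM; on the % scale 0 is the no-effect control and ±100 the full control effect; nearly all actives have a fitted effect of over 50% in size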
Summary of the method: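 ESRE-bla HeLa cells (1,500/well) were plated overnight at 37 C and exposed to compounds for 5 hr. After the 2 hr beta-lactamase substrate read, CellTiter-Glo went into the same wells, and luminescence was read after 30 min at room temperature.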

[5] = qHTS assay to identify small molecule agonists of the AP-1 signaling pathway - cell viability counter screen (AID 1159525); further: nearly all actives have a fitted effect of over 55% in size; further: potency means the concentration at half of the fitted maximal effect
Summary of the method: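 Intracellular ATP by Cell Titer Glo luminescence (30 min, RT) in the same ME-180 AP-1-bla wells after the 5 h compound exposure at 37 °C. Normalised to tetra n-octyl ammonium bromide and DMSO controls.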

[6] = qHTS assay to identify small molecule agonists of the AP-1 signaling pathway (AID 1159526); further: on the % scale 0 is the no-effect control and ±100 the full control effect
[7] = qHTS assay to identify small molecule agonists of the RXR signaling pathway - cell viability counter screen (AID 1159529; active means well fitted curve in the direction sought with a large enough effect in the repeat runs; an effect the other way counts as inactive or inconclusive; further: nearly all actives have a fitted effect of over 50% in size; further: potency means the concentration at half of the fitted maximal effect)
Summary of the method: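 RXR-alpha-UAS-bla HEK 293T cells in medium with 2% charcoal-stripped FBS were preincubated 5 hr, then exposed to compounds for 16 hr at 37 C. Viability was read as CellTiter-Glo luminescence after 30 min at room temperature.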

[8] = target: Nuclear receptor ROR-gamma (Homo sapiens) (UniProt P51449); experiment: qHTS assay to identify small molecule antagonists of the retinoid-related orphan receptor gamma (ROR-gamma) signaling pathway (AID 1159521; active means well fitted curve in the direction sought with a large enough effect in the repeat runs; an effect the other way counts as inactive or inconclusive; further: nearly all actives have a fitted effect of over 50% in size; further: potency means the concentration at half of the fitted maximal effect)
Summary of the method: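 Tet-on RORγ CHO cells carrying a ROR response element–luciferase reporter were pretreated with compounds for 2 h, then induced with 1 uM (final) doxycycline hyclate for 16 h at 37 C. Antagonism was read as decreased ONE-Glo luminescence.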

[9] = target: Retinoic acid receptor RXR-alpha (Homo sapiens) (UniProt P19793); experiment: qHTS assay to identify small molecule agonists of the RXR signaling pathway (AID 1159527); further: on the % scale 0 is the no-effect control and ±100 the full control effect; nearly all actives have a fitted effect of over 35% in size
Retinoic acid receptor RXR-alpha (Homo sapiens), sequence (P19793 whole entry, looked up): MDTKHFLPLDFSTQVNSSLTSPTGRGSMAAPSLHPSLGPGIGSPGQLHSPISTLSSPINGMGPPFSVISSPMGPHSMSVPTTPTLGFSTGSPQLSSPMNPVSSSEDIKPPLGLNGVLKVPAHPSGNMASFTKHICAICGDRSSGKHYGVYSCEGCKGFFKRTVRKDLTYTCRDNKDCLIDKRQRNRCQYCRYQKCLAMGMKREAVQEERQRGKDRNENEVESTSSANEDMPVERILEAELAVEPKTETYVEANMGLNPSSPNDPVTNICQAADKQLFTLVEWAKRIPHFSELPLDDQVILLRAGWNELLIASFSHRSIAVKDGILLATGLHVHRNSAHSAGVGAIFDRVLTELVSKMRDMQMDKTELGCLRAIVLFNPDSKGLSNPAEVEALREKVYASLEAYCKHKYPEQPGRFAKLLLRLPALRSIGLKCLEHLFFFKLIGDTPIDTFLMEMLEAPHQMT
Summary of the method: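 GeneBLAzer RXR-alpha-UAS-bla HEK 293T cells in medium with 2% charcoal-stripped FBS, pre-incubated 5 hr at 37 C, then exposed to compounds 16 hr. Beta-lactamase reporter read by FRET substrate, 2 hr room temperature, 460/530 nm emission.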

O=C1C(c2[nH]c3ccc(S(=O)(=O)O)cc3c2O)=Nc2ccc(S(=O)(=O)O)cc21
inactive: Potency [1] | Potency [2] | Potency [3] | Potency [4] | Potency [5] | Potency [6] | Potency [7]

c1ccc(C(O[C@@H]2CCCN(CCc3ccc4c(c3)OCO4)C2)c2ccccc2)cc1
inactive: Potency [2] | Potency [3] | Potency [4] | Potency [7]
active: Potency [8] 61.1 µM

CCCCCCCCCCCCOC(=O)c1ccc(O)cc1
inactive: Potency [1] | Potency [2] | Potency [3] | Potency [4] | Potency [8] | Potency [9] | Potency [7]
active: Potency [5] 55.4 µM

O=[N+]([O-])c1ccc(O)cc1C(F)(F)F
inactive: Potency [2] | Potency [3] | Potency [4] | Potency [5] | Potency [6]
active: Potency [8] 7.7 µM

COc1cc2nc(N3CCN(C(=O)c4ccco4)CC3)nc(N)c2cc1OC
inactive: Potency [2] | Potency [3] | Potency [4] | viability change, negative = cytotoxic [5] -7.1% [at 15.8 µM] | activation [6] 3.7% [at 15.8 µM] | activation [9] -11.7% [at 15.8 µM]

COc1c(C)c2c(c(O)c1C/C=C(\C)CCC(=O)OCCN1CCOCC1)C(=O)OC2
inactive: Potency [2] | Potency [3] | Potency [4] | Potency [5] | Potency [6]
active: Potency [8] 0.237 µM

Nc1ccc(NCCO)c([N+](=O)[O-])c1
inactive: Potency [1] | Potency [2] | Potency [3] | Potency [4] | Potency [6] | Potency [9] | Potency [7]

[Cu+]
inactive: Potency [1] | Potency [2] | Potency [3] | Potency [4] | Potency [9] | Potency [7]

COC1=C(OC)C(=O)C(CCCCCCCCCCO)=C(C)C1=O
active: Potency [1] 23.9 µM | Potency [8] 18.8 µM
inactive: Potency [2] | Potency [3] | Potency [4] | Potency [7]

C/C=C/C=C/COC(=O)C(C)C
inactive: Potency [2] | Potency [3] | Potency [4] | Potency [5] | Potency [6] | Potency [7]

CN1CCCCC1CCN1c2ccccc2Sc2ccc(S(C)=O)cc21 (stereo not given)
active: Potency [8] 29.8 µM
inactive: Potency [1] | Potency [2] | Potency [3] | Potency [4] | Potency [9] | Potency [7]

CN1CCN(Cc2cc(-c3ccc4[nH]c(=O)oc4c3)co2)[C@@H](c2ccc(F)cc2)C1
inactive: Potency [2] | Potency [3] | Potency [4] | Potency [5] | Potency [7]
active: Potency [8] 26.3 µM

COc1ccc2cc1Oc1ccc(cc1)C[C@H]1c3c(cc4c(c3Oc3cc5c(cc3OC)CCN(C)[C@@H]5C2)OCO4)CCN1C
active: Potency [7] 23.9 µM
inactive: Potency [2] | Potency [3] | Potency [4]

CC(=O)[C@H]1CC[C@H]2[C@@H]3CCC4=CC(=O)CC[C@]4(C)[C@H]3CC[C@]12C
inactive: Potency [2] | Potency [3] | Potency [4] | Potency [5] | Potency [6]
active: Potency [7] 38.7 µM and 43.6 µM

CC(C)(C)c1csc(-c2cc3cc(OCc4ccccc4CC(=O)O)ccc3o2)n1
inactive: Potency [2] | Potency [3]

O=S(=O)(O)c1ccc(N=Nc2c(O)ccc3ccccc23)cc1
inactive: Potency [2] | Potency [3] | Potency [4] | Potency [6]

Nc1cc(Cl)c(O)c(Cl)c1
active: Potency [8] 68.6 µM
inactive: Potency [1] | Potency [2] | Potency [3] | Potency [4] | Potency [7]

CC[C@H](C)COC(=O)/C=C/c1ccc(N=Cc2ccc(OC)cc2)cc1
inactive: Potency [2] | Potency [3] | Potency [4] | Potency [8]

OC12N=C(c3ccccc3)SC1Cc1cc(Cl)ccc12 (stereo not given)
inactive: Potency [1] | Potency [2] | Potency [3] | Potency [4] | Potency [8] | Potency [5]
active: Potency [7] 54.9 µM

CCCCCC(C)OC(=O)COc1ccc(Cl)c2cccnc12 (stereo not given)
inactive: Potency [2] | Potency [3] | Potency [4] | Potency [8]
active: Potency [7] 11 µM

Sc1nc2ccccc2s1
inactive: Potency [1] | Potency [2] | Potency [3] | Potency [4] | Potency [5] | Potency [7]

CC1=Nc2ccccc2C1(C)C
active: Potency [8] 17.2 µM
inactive: Potency [2] | Potency [3] | Potency [4] | Potency [7]

[Cl][Pt-2]([Cl])([Cl])[Cl]
inactive: Potency [2] | Potency [3] | Potency [4] | Potency [8] | Potency [5] | Potency [7]

Cc1ccc(O)c(O)c1
inactive: Potency [1] | Potency [2] | Potency [3] | Potency [4] | Potency [5] | Potency [6] | Potency [9] | Potency [7]

NC(=S)NC(N)=S
inactive: Potency [2] | Potency [3] | Potency [4] | Potency [8] | Potency [5] | Potency [7]

COC(=O)C1=C(C)NC(C)=C(C(=O)OCCN2CCN(C(c3ccccc3)c3ccccc3)CC2)C1c1cccc([N+](=O)[O-])c1 (stereo not given)
inactive: Potency [1] | Potency [2] | Potency [3] | Potency [4] | Potency [5] | Potency [7]

COc1ccc(-c2coc3cc(O)ccc3c2=O)cc1
inactive: Potency [1] | Potency [2] | Potency [3] | Potency [4] | Potency [5] | Potency [6] | Potency [7]

Cc1cc(C(C#N)c2ccc(Cl)cc2)c(Cl)cc1NC(=O)c1cc(I)cc(I)c1O (stereo not given)
active: Potency [8] 29.8 µM
inactive: Potency [1] | Potency [2] | Potency [3] | Potency [4] | Potency [5]

COC(=O)Nc1nc2ccc(C(=O)c3ccccc3)cc2[nH]1
inactive: Potency [1] | Potency [2] | Potency [3] | Potency [4] | Potency [5] | Potency [7]

CCCCN(CCCC)CC(O)c1cc(Cl)cc2c1-c1ccc(Cl)cc1/C2=C/c1ccc(Cl)cc1 (stereo not given)
inactive: Potency [2] | Potency [3] | Potency [4]

CCCc1ccc(OCC(=O)N2CCN(C(=O)COc3ccc(CCC)cc3OC)CC2)c(OC)c1
inactive: Potency [1] | Potency [2] | Potency [3] | Potency [4] | Potency [5] | Potency [6]

Oc1cc(Cl)cc(Cl)c1Cl
inactive: Potency [2] | Potency [3] | Potency [4] | Potency [5] | Potency [9] | Potency [7]

CC(C)=CCC1=C(O)c2ccccc2C(=O)C1=O
inactive: Potency [2] | Potency [3] | Potency [4] | Potency [5] | Potency [7]

Reference: PubChem BioAssay (Tox21)
